High-throughput results (PubChem BioAssay)
Hits are enriched below; roughly 2.3% of the tested compounds scored in any of these assays.
HIF-2a inh = HIF-2a inhibition; 0.72% of 360,000 active; 786-0 RCC cells HIF-2a reporter, luciferase luminescence, overnight; inhibition, % at 18.8 µM;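 active means inhibition of the luminescence signal of 40% or more relative to plate controls, in a single-dose primary screen at 18.75 µM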
hiPSC survival = enhancers of human iPSC single-cell survival; hiPSC single-cell survival, ATPlite luminescence; 100% = ROCK inhibitor wells, 0% = DMSO; survival enhancement, % at 20 µM; 0.044% of 360,000 active; AID 602274; in the data active means survival enhancement above about 18%;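 further: cells exposed to compounds for 16 hours before the ATP read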
TWEAK-Fn14 inh = blocks TWEAK-Fn14 interaction in a reporter cell assay. inhibition, % at 10 µM. 2% of 360,000 active. AID 1159606. TWEAK-stimulated Fn14 reporter cells, luciferase luminescence, 8 h; in the data active means inhibition above about 50%
KKLEB tox = CF airway cell cytotoxicity counter-screen; activity change (cytotoxicity), % at 5 µM; KKLEB CF airway cells viability, ATPlite luminescence, overnight; hits give low values; cells stimulated with P. aeruginosa culture filtrate; AID 602141; 0.36% of 360,000 active;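 active means corrected activity change at or below -50% at 5 µM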
CF NFkB inh = inhibitors of cystic fibrosis induced NF-kB; KKLEB NF-kB-GFP reporter, PAF-induced, GFP fluorescence overnight; inhibition, % at 5 µM; 0.86% of 360,000 active;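 active means at least 50% inhibition at 5 µM, scaled per plate between neutral and stimulator controls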;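 further: PAF is a Pseudomonas aeruginosa culture filtrate used as stimulus; plate controls were PAF-stimulated DMSO wells for no effect and unstimulated DMSO wells for full effect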
LGR2 inh = Drosophila LGR2 receptor signaling inhibition | HEK293 LGR2, CRE-luciferase, bursicon-stimulated, 4 h | inhibition, % at 9.99 µM | 0.35% of 380,000 active;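 active means drop in luminescence signal, shown as inhibition above about 50% in the replicate tests, limit read from the data, passing the limit was not always enough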;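 further: agonist challenge used bursicon conditioned medium at about half maximal strength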
Active calls of the source: *; ? = inconclusive; / = not tested or not shown; ! = not active in a repeat.

SMILES | HIF-2a inh | hiPSC survival | TWEAK-Fn14 inh | KKLEB tox | CF NFkB inh | LGR2 inh
Nc1nc(CCl)nc(N(c2ccccc2)c2ccccc2)n1 | 37 | 3 | 10 | -73* | 70* | 0
CC(C)N(C(C)C)S(=O)(=O)c1ccc(N2CCc3ccccc3C2)nc1 | -124 | 0 | 58* | -7 | 16 | 14
O=C(Nc1ccc(N2CCN(C(=O)c3ccccc3)CC2)cc1)c1ccc2c(c1)OCCO2 | -120 | 0 | 22 | 22 | -16 | -45
COc1ccc(-n2nc(C(=O)NCC(=O)NCCCN3CCOCC3)c3ccccc3c2=O)cc1Cl | 7 | 2 | -12 | -6 | 4 | -4
C[C@@H]1CN([C@@H](C)CO)C(=O)c2cc(C3=CCCCC3)cnc2O[C@@H]1CN(C)Cc1ccccc1 | / | / | / | / | / | 2
FC(F)(F)c1ccc(N2CCN(c3cc(-c4ccccc4)nc4ncnn34)CC2)nc1 | -3 | -2 | 80* | 13 | 4 | /
O=C(Nc1cccc(/C=C/c2nc3ccccc3c(=O)[nH]2)c1)c1ccccc1Cl | -232 | 2 | 72* | -10 | 3 | -42
Cc1noc(C)c1S(=O)(=O)N(C)C[C@H]1Oc2c(cccc2N(C)C)C(=O)N([C@@H](C)CO)C[C@@H]1C | / | / | / | / | / | -6
c1cc(SC2CCCCC2)cc(-c2nc3cnccn3c2NC2CCCCC2)c1 | 37 | -1 | 20 | -55* | 73* | 2
CC(C)C#Cc1ccc2c(c1)O[C@@H](CN(C)C)[C@@H](C)CN([C@H](C)CO)S2(=O)=O | / | / | / | / | / | 3
O=C1/C(=C\c2cccnc2)SC(=S)N1C1CCS(=O)(=O)C1 (configuration not stated) | 28 | -4 | 71* | -6 | 66* | 55*
O=C1NC2(NN1c1ccccc1)C1CC3CC(C1)CC2C3 (configuration not stated) | 14 | 2 | 88* | 0 | 2 | 15
CN1CCN(c2ccc(NC(=O)c3cc4ccccc4o3)cc2)CC1 | -172 | 0 | 27 | -8 | 16 | -19
COC(=O)CSc1nc(N2CCCCC2)c2c(c1C#N)CCCC2 | 21 | -2 | 91* | -6 | 13 | /
C[C@@H]1CCCCO[C@H](CN(C)C(=O)Nc2ccc3c(c2)OCO3)[C@@H](C)CN([C@@H](C)CO)C(=O)c2cc(NS(=O)(=O)c3cccs3)ccc2O1 | / | / | / | / | / | 5
Oc1cccc(-c2nnc(-c3cccc(O)c3)nn2)c1 | -12 | -5 | 85* | -60* | -2 | 84*
O=c1c2c(nc3cc(-c4cccc(F)c4)[nH]n13)CCC2 | -132 | -1 | 43 | -4 | 10 | 4
C[C@@H]1CN([C@@H](C)CO)C(=O)c2cccc(NC(=O)CCCCCC(=O)Nc3ccccc3N)c2O[C@@H]1CN(C)Cc1ccc(Oc2ccccc2)cc1 | / | / | / | / | / | -32
N#CC1=C(N)C(C#N)(C#N)[C@H](c2cccnc2)[C@H]2CN(C(=O)OCc3ccccc3)CC=C12 | 11 | 0 | 6 | -10 | 14 | 9
Cc1ccc(N(C(=O)Cn2nnc(-c3ccc(C)o3)n2)C(C(=O)NC2CCCC2)c2ccncc2)cc1 (configuration not stated) | 1 | 0 | 56* | 2 | -6 | 13
Cc1ccc(/C=C/C(=O)c2ccccc2O)cc1 | -89 | 1 | 1 | 6 | -5 | -54
O=C(CCN1CCCCC1)NCC[C@@H]1CC[C@@H](NC(=O)C2CCCC2)[C@H](CO)O1 | / | / | / | / | / | -8
CC(C)N1C(=O)S/C(=C/c2ccc(Sc3nc4ccccc4[nH]3)o2)C1=O | -32 | 0 | 89* | -12 | 16 | 32
Cc1[nH]c2ccccc2c1C(=O)CSc1nc2cc(S(=O)(=O)N3CCCCC3)ccc2o1 | 8 | -2 | 55* | 2 | 14 | /
O=C(Nc1ccccc1)c1cn2ccccc2n1 | -11 | 0 | 89* | -8 | -4 | ?
SMILES | HIF-2a inh | hiPSC survival | TWEAK-Fn14 inh | KKLEB tox | CF NFkB inh | LGR2 inh
O=C(Nc1ccc(N2CCN(C(=O)c3ccccc3)CC2)c(Cl)c1)c1ccc(Br)o1 | -2 | -2 | 38 | 14 | -1 | 89*
CCOC1=C2[C@H](c3ccc(CC)cc3)N(S(=O)(=O)c3ccc(C)cc3)C[C@H]2C(C#N)(C#N)C(C#N)(C#N)C1 | 62* | 0 | 34 | -26 | 34 | 1
Cc1ccc(-c2ccc([C@@H]3[C@@H]4CN(Cc5ccccc5F)C[C@H]3N4)cc2)cc1 | / | / | / | / | / | 3
COc1ccccc1C(=O)Nc1nc2ccc(S(C)(=O)=O)cc2s1 | -215 | 0 | 26 | 12 | -39 | /
CCc1nnc(NC(=O)c2ccc(OC)cc2OC)s1 | -38 | -3 | 74* | -1 | 0 | /
CCc1ccc(/C(C)=N/NC(=O)CNC(=O)/C=C/c2ccccc2OC)cc1 | 1 | 0 | 1 | 9 | 5 | 6
CC1CCN(CCCNC(=O)c2ccc(CS(=O)(=O)Cc3ccccc3F)o2)CC1 | 1 | 2 | 10 | 3 | -3 | /
CCc1ccc(OCC(=O)Nc2ccncc2)cc1 | -52 | 0 | -25 | 6 | -16 | -23
Cn1c(-c2ccccc2)cnc1SCC(=O)N1CCCCC1 | 28 | -5 | 93* | 6 | -12 | /
CC1(C)CC(=O)C=C(Nc2ccc3c(c2)OCCO3)C1 | 27 | 15 | 70* | 5 | -8 | /
c1ccc(-c2ccc(-c3nc(-c4ccncc4)no3)cc2)cc1 | -299 | -2 | 65* | 23 | -20 | /
Cc1noc(C)c1S(=O)(=O)N(C)C[C@@H]1OCCCC[C@@H](C)Oc2ccc(NC(=O)Nc3ccc(C(F)(F)F)cc3)cc2C(=O)N([C@H](C)CO)C[C@H]1C | / | / | / | / | / | -2
CC(=O)Nc1cccc(-c2csc(Nc3ccccn3)n2)c1 | -240 | -2 | 58* | 12 | -10 | /
CN1N=C(C(C)(C)C)CSC1=Nc1ccc(F)cc1 | 7 | 0 | 66* | -14 | 9 | -17
O=C(C[C@H]1CC[C@H](NC(=O)C2CCOCC2)[C@@H](CO)O1)Nc1nccs1 | / | / | / | / | / | -7
O=C(/C=C/c1ccccc1F)c1cccc([N+](=O)[O-])c1 | -1 | -5 | -3 | 1 | -8 | 4
O=C(CCCNS(=O)(=O)c1ccc(F)cc1)Nc1ccc(F)cc1 | 5 | -1 | 97* | 0 | -20 | 1
CCC(=O)N1[C@@H]2c3cccc(=O)n3C[C@@H]2[C@@H](CO)[C@@H]1C(=O)NCC1CC1 | / | / | / | / | / | 6
CC(C)NC(=O)N(C)C[C@H]1OCCCC[C@@H](C)Oc2ccc(NC(=O)c3ccncc3)cc2C(=O)N([C@@H](C)CO)C[C@H]1C | / | / | / | / | / | 6
CN(C)CC(=O)N[C@@H]1CC[C@@H](CCn2cc(C3CCCC3)nn2)O[C@@H]1CO | / | / | / | / | / | 7
O=C1C(Nc2ccccc2)=C(N2CCCCC2)C(=O)c2ccccc21 | -1 | -5 | 21 | 4 | 16 | /
O=C(Cc1nnc(NC(=O)c2ccccc2)s1)N/N=C/c1ccc(O)cc1 | 0 | 0 | 58* | -4 | -14 | -9
COc1cc([C@@H]2[C@H]3CN(C)CC=C3C(C#N)=C(N)C2(C#N)C#N)cc2c1OCO2 | 11 | -3 | 63*! | 0 | -12 | -2
O=C1C2CC=CCC2C(=O)N1c1ccc(NCCc2ccc(O)cc2)c([N+](=O)[O-])c1 (configuration not stated) | -57 | -1 | 57* | -8 | 18 | 2
